# Experimental data reported in the antibiotic and cytotoxicity screens of Wong et al. (2023).
# The whole screen tested about 39,000 compounds, of which about 3,300 (8.5%) were called active. Many of the other results were omitted from the sample, so actives are more common in it than they were.
# System: HepG2
# Assay: cytotoxicity call (relative viability < 0.9)
# Settings: 10 µM
row,Compound,cytotoxicity call
1,C[C@H]1CN([C@@H](C)CO)C(=O)c2ccccc2-c2ccccc2CO[C@H]1CN(C)Cc1ccc(-c2ccccc2)cc1,inactive
2,O=C(O)C[C@@H]1C=C[C@H](NC(=O)c2ccncc2)[C@@H](CO)O1,inactive
3,C[C@H]1CN([C@@H](C)CO)C(=O)c2cc(NC(=O)Cc3cn(C)c4ccccc34)ccc2O[C@H]1CN(C)Cc1ccc(Cl)c(Cl)c1,inactive
4,COc1cccc(OC)c1C(=O)NC1C(=O)N2C1SC(C)(C)C2C(=O)[O-].[Na+] (configuration not stated),inactive
5,C[C@@H]1CN([C@@H](C)CO)C(=O)c2cccc(NS(=O)(=O)c3ccc(F)cc3)c2O[C@H]1CN(C)Cc1ccc(Cl)c(Cl)c1,inactive
6,Cc1ccc(Cc2nc(-c3ccc(Cl)cc3)cs2)cc1,active
7,O=C(CN1CCOCC1)N[C@@H]1CC[C@@H](CCn2cc(C3CCCC3)nn2)O[C@H]1CO,inactive
8,C[C@@H]1CN([C@H](C)CO)C(=O)c2cc(NC(=O)CCCN(C)C)ccc2O[C@@H]1CN(C)Cc1ccccc1,inactive
9,C[C@@H]1CN([C@H](C)CO)C(=O)CCCn2cc(nn2)CO[C@@H]1CN(C)C(=O)c1ccc(N2CCN(C)CC2)cc1,inactive
10,Cc1ccc(S(=O)(=O)Nc2ccc3c(c2)C(=O)N([C@@H](C)CO)C[C@H](C)[C@H](CN(C)Cc2ccncc2)OCCCC[C@H](C)O3)cc1,inactive
11,C[C@H]1CN([C@@H](C)CO)C(=O)Cc2cc(NC(=O)Nc3ccc(C(F)(F)F)cc3)ccc2O[C@@H]1CN(C)Cc1ccc(C(F)(F)F)cc1,inactive
12,NC[C@@H](O)c1ccsc1,inactive
13,Cc1noc(C)c1S(=O)(=O)N(C)C[C@@H]1Oc2c(NS(=O)(=O)c3cn(C)cn3)cccc2C(=O)N([C@H](C)CO)C[C@@H]1C,inactive
14,Nc1ccn(C[C@@H](CO)OCP(=O)(O)O)c(=O)n1,inactive
15,COc1ccc([Si](C)(C)[C@@H]2[C@@H](CCO)O[C@]3(C(=O)N(Cc4ccc(N5CCCCC5=O)cc4)c4ccccc43)[C@H]2C)cc1,inactive
16,O=C(C[C@H]1CC[C@@H]2[C@H](COC[C@H](O)CN2CC2CCOCC2)O1)N1CCOCC1,inactive
17,O=c1cccn[nH]1,inactive
18,C[C@@H]1CCCCO[C@@H](CN(C)C(=O)NC2CCCCC2)[C@@H](C)CN([C@H](C)CO)C(=O)c2cc(NC(=O)Nc3ccc(F)cc3)ccc2O1,inactive
19,Cc1ccccc1/C=C(\C#N)c1nc(-c2ccccc2)cs1,active
20,COc1ccc(NC(=O)Nc2ccc3c(c2)C(=O)N([C@@H](C)CO)C[C@@H](C)[C@H](CN(C)S(=O)(=O)c2ccc(OC)cc2)OCCCC[C@H](C)O3)cc1,inactive
21,COc1cccc(S(=O)(=O)N(C)C[C@@H]2Oc3cc(C4=CCCC4)ccc3S(=O)(=O)N([C@@H](C)CO)C[C@H]2C)c1,inactive
22,C[C@@H]1CN([C@H](C)CO)C(=O)Cc2cc(NC(=O)Nc3ccc4c(c3)OCO4)ccc2O[C@H]1CN(C)Cc1ccc(C(=O)Nc2ccccc2N)cc1,inactive
23,Cc1ccc(S(=O)(=O)Nc2ccc3c(c2)C(=O)N([C@@H](C)CO)C[C@@H](C)[C@@H](CN(C)C(=O)NC(C)C)O3)cc1,inactive
24,C[C@@H]1CN([C@@H](C)CO)C(=O)Cc2cc(NC(=O)Nc3ccc4c(c3)OCO4)ccc2O[C@@H]1CN(C)Cc1ccc(Oc2ccccc2)cc1,active
25,Cc1noc(C)c1NC(=O)N(C)C[C@@H]1OCCCC[C@@H](C)Oc2ccc(NS(=O)(=O)c3ccc(F)cc3)cc2C(=O)N([C@H](C)CO)C[C@@H]1C,inactive

row,Compound,cytotoxicity call
1,CCS(=O)(=O)N1C[C@]2(CCN(CC2)C(=O)c2cccnc2)c2c(n(c3cc(ccc23)OC)C)[C@H]1CO,inactive
2,COc1ccc2c3c([nH]c2c1)[C@@H](CO)N(C[C@]13CN(CC2CCCCC2)C1)C(=O)Nc1cccc(c1)F,active
3,Nc1ccc2cc3ccc(N)cc3nc2c1.O=S(=O)(O)O,active
4,C[C@@H]1CN([C@H](C)CO)C(=O)c2cc(NC(=O)CCC(F)(F)F)ccc2O[C@@H](C)CCCCO[C@@H]1CN(C)C(=O)CCC(F)(F)F,inactive
5,C[C@H]1CCCCO[C@H](CN(C)CC2CCCCC2)[C@@H](C)CN([C@@H](C)CO)C(=O)c2cc(NS(=O)(=O)c3ccc(F)cc3)ccc2O1,active
6,c1ccc(Oc2ccncc2)cc1,inactive
7,C[C@@H]1CCCCO[C@@H](CN(C)C(=O)Cc2ccccc2)[C@H](C)CN([C@@H](C)CO)C(=O)c2cc(NC(=O)Nc3ccccc3)ccc2O1,inactive
8,Cc1ccc(S(=O)(=O)Nc2ccc3c(c2)C(=O)N([C@H](C)CO)C[C@H](C)[C@H](CN(C)S(=O)(=O)c2ccc(F)cc2)OCCCC[C@H](C)O3)cc1,inactive
9,CN(C)CCCNC(=O)[C@@]1(Cc2ccccc2I)c2ccccc2C(=O)N(C2CCCCC2)[C@H]1c1ccc(CO)cc1,active
10,Cc1ccc(S(=O)(=O)Nc2cccc3c2O[C@@H](CN(C)Cc2ccc(C(F)(F)F)cc2)[C@@H](C)CN([C@H](C)CO)C3=O)cc1,inactive
11,COc1ccc(CN(C)C[C@H]2OCCCC[C@@H](C)Oc3ccc(NS(=O)(=O)c4ccc(C)cc4)cc3C(=O)N([C@H](C)CO)C[C@H]2C)cc1,inactive
12,COc1cccc(OC)c1C(=O)O[C@H]1[C@@H]2OC(=O)[C@@H](Cc3ccc4ccccc4c3)C/C=C/C[C@H](Cc3ccc4ccccc4c3)C(=O)O[C@H]2[C@@H](OC)O[C@@H]1CO,inactive
13,C[C@@H]1CN([C@H](C)CO)C(=O)c2cc(C#CC3CCCCC3)cnc2O[C@H]1CN(C)C(=O)c1ccncc1,inactive
14,CN1C(=O)c2cc(NC(=O)C3CCOCC3)ccc2OC[C@@H]2O[C@@H](CC(=O)NCCc3ccncc3)CC[C@@H]21,inactive
15,CCO[C@@H]1OC(C(=O)N2CCCCCCC2)=C[C@H](c2coc3ccccc3c2=O)[C@H]1CCCOC(=O)NCCCCCC(=O)NO,inactive
16,C[C@H](CO)N1C[C@H](C)[C@@H](CN(C)S(=O)(=O)c2ccccc2)OCCCC[C@H](C)Oc2ccc(NC(=O)Nc3ccc(C(F)(F)F)cc3)cc2C1=O,inactive
17,COC(=O)C1=CO[C@@H](O[C@@H]2O[C@H](CO)[C@@H](O)[C@H](O)[C@H]2O)[C@@H]2[C@@](C)(O)[C@@H](OC(=O)/C=C/c3ccc(O)cc3)C[C@]12O,inactive
18,O=C(C[C@@H]1C[C@@H]2c3cc(NC(=O)Nc4ccc(C(F)(F)F)cc4)ccc3O[C@@H]2[C@@H](CO)O1)NC1CCCCC1,inactive
19,COc1cc(OC)cc(C(=O)Nc2nc(-c3ccc4c(c3)CCN4C(=O)CN3CCOCC3)cs2)c1,inactive
20,CCOC(=O)c1cc2c(c(-c3ccccc3)n1)[C@@H](CCO[Si](C)(C)C(C)(C)C)N([S@](=O)C(C)(C)C)C2,inactive
21,C[C@@H]1CN([C@@H](C)CO)S(=O)(=O)c2ccc(C#Cc3ccncc3)cc2O[C@H]1CN(C)C(=O)C1CCCCC1,active
22,COc1ccc(S(=O)(=O)Nc2ccc3c(c2)CC(=O)N([C@@H](C)CO)C[C@@H](C)[C@H](CN(C)S(=O)(=O)c2ccccc2)O3)cc1,inactive
23,CC(=O)C=C(O)CCC(=O)O,inactive
24,CC(C)C(C)C=CC(C)C1CCC2C3=CC=C4CC(O)CCC4(C)C3CCC21C (configuration not stated),inactive
25,C[C@@H]1CN([C@H](C)CO)C(=O)c2cc(NS(=O)(=O)c3ccc(Cl)cc3)ccc2O[C@@H](C)CCCCO[C@H]1CN(C)S(=O)(=O)c1cccs1,inactive

row,Compound,cytotoxicity call
1,C[C@H](CO)N1C[C@H](C)[C@@H](CN(C)CC2CCCCC2)Oc2ccc(NC(=O)Cc3cn(C)c4ccccc34)cc2C1=O,inactive
2,Cc1ccc(C(=O)c2ccc(Oc3ccccc3)cc2)cc1,inactive
3,COc1ccc(S(=O)(=O)Nc2cccc3c2O[C@@H](CN(C)S(=O)(=O)c2cccs2)[C@@H](C)CN([C@H](C)CO)C3=O)cc1,inactive
4,C[C@H](CO)N1C[C@H](C)[C@H](CN(C)C(=O)CN(C)C)Oc2cc(C#CCC3CCCC3)ccc2S1(=O)=O,inactive
5,Cc1ccc(S(=O)(=O)Nc2ccc3c(c2)C(=O)N([C@@H](C)CO)C[C@@H](C)[C@H](CN(C)Cc2ccc(C(F)(F)F)cc2)OCCCC[C@H](C)O3)cc1,active
6,Cc1noc(C)c1NC(=O)N(C)C[C@H]1OCCCC[C@@H](C)Oc2ccc(NC(=O)Nc3cccc4ccccc34)cc2C(=O)N([C@H](C)CO)C[C@@H]1C,inactive
7,C[C@H](CO)N1C[C@H](C)[C@H](CN(C)Cc2ccc(Oc3ccccc3)cc2)Oc2c(NC(=O)Nc3ccc4c(c3)OCO4)cccc2C1=O,active
8,C[C@H]1CN([C@@H](C)CO)C(=O)c2cc(NC(=O)Nc3ccc4c(c3)OCO4)ccc2O[C@@H]1CN(C)C(=O)Nc1ccc(C(F)(F)F)cc1,inactive
9,COc1ccccc1C#Cc1cnc2c(c1)C(=O)N([C@@H](C)CO)C[C@@H](C)[C@H](CN(C)S(=O)(=O)c1cn(C)cn1)O2,active
10,CC1=CC(=O)N(c2ccn(C)n2)C1=O,inactive
11,c1ccc(Oc2nnc(-c3ccccc3)c3ccccc23)cc1,inactive
12,C[C@@H]1CCCCO[C@H](CN(C)Cc2ccccc2)[C@H](C)CN([C@H](C)CO)C(=O)c2cc(NS(=O)(=O)c3ccc(F)cc3)ccc2O1,inactive
13,O=C(C=Cc1ccc(O)cc1)c1ccccc1O,inactive
14,CCN(CCCCOC(=O)c1ccc(OC)c(OC)c1)C(C)Cc1ccc(OC)cc1.Cl (configuration not stated),active
15,O=C(C[C@H]1C[C@H]2c3cc(NS(=O)(=O)c4ccc(F)cc4)ccc3O[C@H]2[C@@H](CO)O1)NCc1ccc(Oc2ccccc2)cc1,inactive
16,C[C@@H]1CN([C@H](C)CO)C(=O)Cc2cc(NC(=O)C3CCCCC3)ccc2O[C@@H]1CN(C)Cc1ccc(-c2ccccc2)cc1,active
17,CC(C)NC(=O)Nc1ccc2c(c1)CC(=O)N([C@@H](C)CO)C[C@@H](C)[C@@H](CN(C)S(=O)(=O)c1ccccc1)O2,inactive
18,CO[C@H]1C[C@@H]2CC[C@@H](C)[C@@](O)(O2)C(=O)C(=O)N2CCCC[C@H]2C(=O)O[C@H]([C@H](C)C[C@@H]2CC[C@@H](OCCO)[C@H](OC)C2)CC(=O)[C@H](C)/C=C(\C)[C@@H](O)[C@@H](OC)C(=O)[C@H](C)C[C@H](C)/C=C/C=C/C=C/1C,inactive
19,COc1ccc(NC(=O)Nc2ccc3c(c2)[C@@H]2C[C@H](CC(=O)NCc4ccccn4)O[C@H](CO)[C@@H]2O3)cc1,inactive
20,C[C@H]1CCCCO[C@@H](CN(C)Cc2ccc3c(c2)OCO3)[C@@H](C)CN([C@@H](C)CO)C(=O)c2cc(NC(=O)Nc3ccc4c(c3)OCO4)ccc2O1,inactive
21,O=C(C[C@H]1C=C[C@H](NC(=O)c2ccncc2)[C@H](CO)O1)NCc1ccncn1,inactive
22,CC12C=CC(=O)C=C1CCC1C2C(=O)CC2(C)C1CCC2(O)C(=O)CO (configuration not stated),inactive
23,C[C@@H]1CN([C@@H](C)CO)C(=O)c2cc(NC(=O)CCN3CCOCC3)ccc2O[C@@H]1CN(C)Cc1ccc2c(c1)OCO2,inactive
